Laboratory results: PubChem BioAssay (Tox21)
Records with an inconclusive call do not appear. A call without a number means that no potency is given here. The source made the active and inactive calls. Unless noted, calls come from the whole dose curve; as a rule, active = well fitted curve in the direction sought with a large enough effect in the repeat runs; inconclusive = weak or mixed curves; inactive = no such curve, though single readings can be large; an effect the other way counts as inactive or inconclusive.

Test system: not listed separately
Assay: qHTS assay to identify small molecule antagonists of the retinoid-related orphan receptor gamma (ROR-gamma) signaling pathway - cell viability counter screen (AID 1159520); note: nearly all actives have a fitted effect of over 50% in size
Conditions: Tet-on RORgamma CHO cells viability, ATP luminescence, 16 h; series mostly up to 92.4 µM
Outline: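 Tet-on ROR gamma CHO cells were given compounds for 2 hr, then doxycycline hyclate at 1 uM final, and incubated 16 hr at 37 C. Viability was measured as ATP content by CellTiter-Glo luminescence.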

Compound	outcome
c1ccc(Oc2ccccc2)cc1	inactive
O=c1[nH]cnc2[nH]ncc12	inactive
CCNc1ccccc1	inactive
O=C1C(c2[nH]c3ccccc3c2O)=Nc2ccccc21	inactive
CCCCOC(=O)c1ccc(N)cc1	inactive
CCCOC(=O)c1ccccc1	inactive
COC(=O)CCCC(=O)OC	inactive
CC(O)CC(C)(C)O (centres undefined)	inactive
CN(C)CCOC(=O)COc1ccc(Cl)cc1	inactive
CN/C(=C\[N+](=O)[O-])NCCSCc1csc(CN(C)C)n1	inactive
CC(=O)CC(C)(C)O	inactive
CC(C)=CCl	inactive
O=S(=O)(O)c1ccccc1	inactive
COC(=O)c1cccnc1	inactive
COc1ccc(OC)cc1	inactive
O=C(O)c1ccc(C(=O)O)c(C(=O)O)c1	inactive
CC(=O)c1ccc(O)cc1	inactive
CCOC(=O)c1ccc(N)cc1	inactive
COc1cc(OC)c(C(=O)CCCN2CCCC2)c(OC)c1	inactive

Compound	outcome
CC(C)c1cccc(C(C)C)c1	inactive
NCCNCCN	inactive
Cc1ccc(C(C)C)c(O)c1	inactive
Cc1ccc([N+](=O)[O-])cc1S(=O)(=O)O	inactive
Cc1ccc2ncccc2c1	inactive
CC(C)CC(=O)CC(C)CC(C)C (centres undefined)	inactive
OC1C(O)C(O)C(O)C(O)C1O (centres undefined)	inactive
O=C1CCCC1	inactive
CCCCCCCC=O	inactive
CC(C)(C#N)c1cc(Cn2cncn2)cc(C(C)(C)C#N)c1	inactive
CC(=O)OCc1ccco1	inactive
CCCCCCCCCCCCCCCCO	inactive
Cc1ccc(S(=O)(=O)N=C=O)cc1	inactive
O=S(=O)(O)c1ccc(N=Nc2c(O)ccc3cc(S(=O)(=O)O)ccc23)cc1	inactive
CCc1ccccc1CC	inactive
Nc1nc(N)nc(-c2ccccc2)n1	inactive
COc1ccc([N+](=O)[O-])cc1N	inactive
CC(C)CCCCCCCOC(=O)CCCCC(=O)OCCCCCCCC(C)C	inactive
CC1(C)CC(N)CC(C)(CN)C1 (centres undefined)	inactive

Target: Nuclear receptor ROR-gamma (Homo sapiens) (UniProt P51449)
Assay: qHTS assay to identify small molecule antagonists of the retinoid-related orphan receptor gamma (ROR-gamma) signaling pathway (AID 1159521;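 note: CHO cells with doxycycline inducible ROR-gamma driving an RORE luciferase reporter; top concentration of the series differs between compounds; nearly all actives have a fitted effect of over 50% in size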)
Conditions: Tet-on RORgamma CHO cells, RORE-luciferase, 16 h; series mostly up to 92.4 µM
Outline: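 Luminescence readout (ONE-Glo, 30 min RT) after 16 h doxycycline induction; loss of signal scored as antagonism. CHO cells with TET-inducible RORγ and RORE-LUC reporter; compounds added 2 h before 1 uM final doxycycline.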

Compound	Potency
c1ccc(Oc2ccccc2)cc1	inactive
O=c1[nH]cnc2[nH]ncc12	inactive
CCNc1ccccc1	inactive
O=C1C(c2[nH]c3ccccc3c2O)=Nc2ccccc21	inactive
CCCCOC(=O)c1ccc(N)cc1	inactive
CCCOC(=O)c1ccccc1	inactive
COC(=O)CCCC(=O)OC	inactive
CC(O)CC(C)(C)O (centres undefined)	inactive
CN(C)CCOC(=O)COc1ccc(Cl)cc1	inactive
CN/C(=C\[N+](=O)[O-])NCCSCc1csc(CN(C)C)n1	inactive
CC(=O)CC(C)(C)O	inactive
CC(C)=CCl	inactive
O=S(=O)(O)c1ccccc1	inactive
COC(=O)c1cccnc1	inactive
COc1ccc(OC)cc1	inactive
O=C(O)c1ccc(C(=O)O)c(C(=O)O)c1	inactive
CC(=O)c1ccc(O)cc1	inactive
CCOC(=O)c1ccc(N)cc1	inactive
COc1cc(OC)c(C(=O)CCCN2CCCC2)c(OC)c1	inactive

Compound	Potency
CC(C)c1cccc(C(C)C)c1	inactive
NCCNCCN	inactive
Cc1ccc(C(C)C)c(O)c1	inactive
Cc1ccc([N+](=O)[O-])cc1S(=O)(=O)O	inactive
Cc1ccc2ncccc2c1	inactive
CC(C)CC(=O)CC(C)CC(C)C (centres undefined)	inactive
OC1C(O)C(O)C(O)C(O)C1O (centres undefined)	inactive
O=C1CCCC1	inactive
CCCCCCCC=O	inactive
CC(C)(C#N)c1cc(Cn2cncn2)cc(C(C)(C)C#N)c1	inactive
CC(=O)OCc1ccco1	inactive
CCCCCCCCCCCCCCCCO	inactive
Cc1ccc(S(=O)(=O)N=C=O)cc1	inactive
O=S(=O)(O)c1ccc(N=Nc2c(O)ccc3cc(S(=O)(=O)O)ccc23)cc1	inactive
CCc1ccccc1CC	inactive
Nc1nc(N)nc(-c2ccccc2)n1	inactive
COc1ccc([N+](=O)[O-])cc1N	inactive
CC(C)CCCCCCCOC(=O)CCCCC(=O)OCCCCCCCC(C)C	inactive
CC1(C)CC(N)CC(C)(CN)C1 (centres undefined)	inactive

Test system: not listed separately
Assay: qHTS assay to identify small molecule agonists of the AP-1 signaling pathway - cell viability counter screen (AID 1159525; calls by dose curve; note: nearly all actives have a fitted effect of over 55% in size)
Conditions: ME-180 (cervical carcinoma) AP-1-bla cells viability, ATP luminescence, 5 h; series mostly up to 76.8 µM
Outline: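 Same-well cytotoxicity counter screen of the Tox21 10K library in ME-180 cells. The readout is ATP-dependent luminescence after 5 h compound treatment. Data are normalised to DMSO and tetra n-octyl ammonium bromide controls.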

Compound	outcome
c1ccc(Oc2ccccc2)cc1	inactive
O=c1[nH]cnc2[nH]ncc12	inactive
CCNc1ccccc1	inactive
O=C1C(c2[nH]c3ccccc3c2O)=Nc2ccccc21	inactive
CCCCOC(=O)c1ccc(N)cc1	inactive
CCCOC(=O)c1ccccc1	inactive
COC(=O)CCCC(=O)OC	inactive
CC(O)CC(C)(C)O (centres undefined)	inactive
CN(C)CCOC(=O)COc1ccc(Cl)cc1	inactive
CN/C(=C\[N+](=O)[O-])NCCSCc1csc(CN(C)C)n1	inactive
CC(=O)CC(C)(C)O	inactive
CC(C)=CCl	inactive
O=S(=O)(O)c1ccccc1	inactive
COC(=O)c1cccnc1	inactive
COc1ccc(OC)cc1	inactive
O=C(O)c1ccc(C(=O)O)c(C(=O)O)c1	inactive
CC(=O)c1ccc(O)cc1	inactive
CCOC(=O)c1ccc(N)cc1	inactive
COc1cc(OC)c(C(=O)CCCN2CCCC2)c(OC)c1	inactive

Compound	outcome
CC(C)c1cccc(C(C)C)c1	inactive
NCCNCCN	inactive
Cc1ccc(C(C)C)c(O)c1	inactive
Cc1ccc([N+](=O)[O-])cc1S(=O)(=O)O	inactive
Cc1ccc2ncccc2c1	inactive
CC(C)CC(=O)CC(C)CC(C)C (centres undefined)	inactive
OC1C(O)C(O)C(O)C(O)C1O (centres undefined)	inactive
O=C1CCCC1	inactive
CCCCCCCC=O	inactive
CC(C)(C#N)c1cc(Cn2cncn2)cc(C(C)(C)C#N)c1	inactive
CC(=O)OCc1ccco1	inactive
CCCCCCCCCCCCCCCCO	inactive
Cc1ccc(S(=O)(=O)N=C=O)cc1	inactive
O=S(=O)(O)c1ccc(N=Nc2c(O)ccc3cc(S(=O)(=O)O)ccc23)cc1	inactive
CCc1ccccc1CC	inactive
Nc1nc(N)nc(-c2ccccc2)n1	inactive
COc1ccc([N+](=O)[O-])cc1N	inactive
CC(C)CCCCCCCOC(=O)CCCCC(=O)OCCCCCCCC(C)C	inactive
CC1(C)CC(N)CC(C)(CN)C1 (centres undefined)	inactive
